From PubChem BioAssay (EPA / NIEHS)
Records with an inconclusive call do not appear. The source made the active and inactive calls. Rule for the calls, unless noted: active = hit-call score of the fitted dose curve at least 0.9, where 1 is the maximum; inconclusive = response in the unintended direction; inactive = score below 0.9.

Experiments:
[1] = ATG_GRE_CIS: Attagene CIS-FACTORIAL HepG2 Assay for human Glucocorticoid Response Elements (GRE) (AID 2282947; active = hit-call score of the fitted dose curve at least 0.9, where 1 is the maximum; inactive = score below 0.9); details: HepG2 GRE cis-reporter, Attagene multiplex mRNA; actives raise or lower the signal
Method in brief: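 Read-out: fluorescent reporter-transcript fragments separated by capillary electrophoresis after RT-PCR. Transiently transfected HepG2 cells carrying cis-element-driven reporter units were dosed for 24 h; gain or loss of signal fitted against DMSO control.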

[2] = biological target: Hepatocyte nuclear factor 6 (Homo sapiens) (UniProt Q9UBC0); test: ATG_HNF6_CIS: Attagene CIS-FACTORIAL HepG2 Assay for human Hepatocyte Nuclear Factor 6 (HNF6) (AID 2282952; active = hit-call score of the fitted dose curve at least 0.9, where 1 is the maximum; inactive = score below 0.9); details: HepG2 Attagene cis-factorial HNF6 reporter transcription; actives raise or lower the signal
Method in brief: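 Endogenous transcription factor activity in human HepG2 liver cells was captured through cis-regulated reporter constructs. After 24 h treatment, reporter mRNA was measured by RT-PCR with capillary electrophoresis, and activity was fitted in both directions relative to DMSO.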

[3] = biological target: Paired box protein Pax-6 (Homo sapiens) (UniProt P26367); test: ATG_Pax6_CIS: Attagene CIS-FACTORIAL HepG2 Assay for human Paired Box 6 (PAX6) (AID 2282956; active = hit-call score of the fitted dose curve at least 0.9, where 1 is the maximum; inactive = score below 0.9); details: HepG2 CIS-FACTORIAL PAX6 reporter transcription, RNA readout; actives raise or lower the signal
Method in brief: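 Fluorescent RT-PCR products separated by capillary electrophoresis report PAX6-linked promoter mRNA in HepG2 cells 24 h post-dose. Curves fitted bidirectionally, DMSO as negative control.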

[4] = ATG_TA_CIS: Attagene CIS-FACTORIAL HepG2 Assay for human TA Basal Promoter (AID 2282964; active = hit-call score of the fitted dose curve at least 0.9, where 1 is the maximum; inactive = score below 0.9); details: HepG2 Attagene CIS-factorial TA basal promoter reporter; actives raise or lower the signal
Method in brief: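 HepG2 cells transiently transfected with multiple reporter units under cis promoter elements, reporting endogenous transcription factor activity; this endpoint tracks the TA basal promoter as background control. Reporter mRNA after 24 h dosing measured by RT-PCR/capillary electrophoresis; bidirectional fits versus DMSO.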

[5] = biological target: Hepatocyte nuclear factor 4-alpha (Homo sapiens) (UniProt P41235); test: ATG_HNF4a_TRANS: Attagene TRANS-FACTORIAL HepG2 Assay for human Hepatocyte Nuclear Factor 4 alpha (HNF4a) (AID 2282982); details: HepG2 HNF4a transactivation reporter, mRNA readout
Method in brief: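 Transient MRTU transfection of HepG2, 24 h dosing. Readout: reporter mRNA via RT-PCR + capillary electrophoresis, fluorescence; activity fit upward relative to DMSO control.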

[6] = ATG_M_06_TRANS: Attagene TRANS-FACTORIAL HepG2 Assay for M06 Transcription Factor (Internal Marker) (AID 2282983); details: HepG2 Attagene TRANS M06 internal marker reporter;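 note: reporter transcript level by RT-PCR then capillary electrophoresis fluorescence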
Method in brief: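 Human liver HepG2 cells bearing transiently transfected chimeric NR-GAL4 reporter units were treated with chemicals for 24 h. Total RNA was reverse-transcribed, reporter sequences amplified and labelled, then quantified by capillary electrophoresis. Activity was fitted upward relative to DMSO.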

[7] = ATG_M_32_TRANS: Attagene TRANS-FACTORIAL HepG2 Assay for M32 Transcription Factor (Internal Marker) (AID 2282984); details: HepG2 Attagene TRANS M32 internal marker reporter
Method in brief: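 Read-out: fluorescent reporter cDNA fragments resolved by capillary electrophoresis after RT-PCR of total RNA. Transfected HepG2 cells were exposed to chemical for 24 h. Activity scored in the positive direction relative to DMSO.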

[8] = ATG_NFI_CIS: Attagene CIS-FACTORIAL HepG2 Assay for human Nuclear Factor I (NFI) (AID 2282989; active = hit-call score of the fitted dose curve at least 0.9, where 1 is the maximum; inactive = score below 0.9); details: HepG2 cis-regulatory reporter, NFI response element transcription; actives raise or lower the signal
Method in brief: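 Endogenous TF activity in HepG2 cells transiently transfected with cis-element-driven multiplexed reporter units, read 24 h after dosing. Reporter mRNA quantified by RT-PCR, 6-FAM labelling, HpaI digestion and capillary electrophoresis; bidirectional fit versus DMSO.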

[9] = ATG_NF_kB_CIS: Attagene CIS-FACTORIAL HepG2 Assay for human Nuclear Factor Kappa B (NF-kB) (AID 2282991; active = hit-call score of the fitted dose curve at least 0.9, where 1 is the maximum; inactive = score below 0.9); details: HepG2 Attagene cis-factorial NF-kB reporter mRNA; actives raise or lower the signal
Method in brief: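 HepG2 cells transiently transfected with multiplexed cis-element reporter units measuring endogenous transcription factor activity; reporter mRNA read 24 h after dosing by RT-PCR, fluorescent labelling, HpaI digestion and capillary electrophoresis. Bidirectional fit against DMSO baseline.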

[10] = biological target: Retinoic acid receptor RXR-alpha (Homo sapiens) (UniProt P19793); test: ATG_RXRa_TRANS: Attagene TRANS-FACTORIAL HepG2 Assay for human Retinoid X Receptor alpha (RXRa) (AID 2283012)
Method in brief: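 Chimeric NR-GAL4 trans-activation in HepG2, 24 h treatment; reporter transcripts quantified by fluorescence on capillary electrophoresis, analysed for upward change from DMSO.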

[11] = biological target: human Vitamin D Receptor (VDR), VDR (gene 7421) (UniProt P11473); test: ATG_VDR_TRANS: Attagene TRANS-FACTORIAL HepG2 Assay for human Vitamin D Receptor (VDR) (AID 2283022)
Method in brief: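 Fluorescence of labelled reporter cDNA fragments, resolved by capillary electrophoresis, gives mRNA induction after 24 h treatment of HepG2 cells carrying transfected Gal4-fusion reporter units. Activity is fitted in the positive direction with DMSO as baseline.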

[12] = TOX21_p53_BLA_p2_viability: Viability Assessment in the Tox21 HCT-116 p53 Agonism Beta-lactamase Assay, Phase 2 (AID 2283591);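 note: compound exposure lasted 16 h at 37 °C; actives lower the ATP signal meaning cytotoxicity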
Method in brief: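 HCT116 p53-bla cells, 4000/well, dosed after 5 h plating (217-fold dilution of DMSO stocks) and incubated 16 h at 37C. Viability taken as cellular ATP by CellTiter-Glo luminescence after 30 min RT; signal loss marks cytotoxicity.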

[13] = biological target: Cellular tumor antigen p53 (Homo sapiens) (UniProt P04637); test: TOX21_p53_BLA_p2_ratio: Tox21 HCT-116 p53 Agonism Beta-lactamase Assay, Ratio, Phase 2 (AID 2283592)
Method in brief: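 Cleaved-to-uncleaved substrate ratio (460 vs 530 nm) measured in HCT116 cells with an inducible beta-lactamase reporter linked to p53 activity. Compounds incubated 16 h at 37C before 2 h room-temperature CCF4-AM loading.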

[14] = biological target: Cellular tumor antigen p53 (Homo sapiens) (UniProt P04637); test: TOX21_p53_BLA_p5_ratio: Tox21 HCT-116 p53 Agonism Beta-lactamase Assay, Ratio, Phase 5 (AID 2283599)
Method in brief: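 HCT-116 p53-bla cells (4000/well) plated 5 h, dosed with compound (217-fold DMSO dilution) for 16 h at 37 C; CCF4-AM substrate 2 h at room temperature. Activity is the 460/530 nm emission ratio (405 nm excitation), fitted in gain-of-signal direction versus DMSO.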

[15] = biological target: Cellular tumor antigen p53 (Homo sapiens) (UniProt P04637); test: TOX21_p53_BLA_p4_ratio: Tox21 HCT-116 p53 Agonism Beta-lactamase Assay, Ratio, Phase 4 (AID 2283601)
Method in brief: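 HCT-116 p53 beta-lactamase reporter cells (4000/well) preincubated 5 h, then compound (217-fold dilution of DMSO stock) for 16 h at 37C. CCF4-AM substrate added 2 h at room temperature; 460/530 nm emission ratio fitted upward versus DMSO.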

[16] = ATG_PBREM_CIS: Attagene CIS-FACTORIAL HepG2 Assay for human Phenobarbital-responsive Enhancer Module (PBREM) (AID 2282955; active = hit-call score of the fitted dose curve at least 0.9, where 1 is the maximum; inactive = score below 0.9); details: HepG2 PBREM cis-reporter, Attagene multiplexed transcription; actives raise or lower the signal
Method in brief: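 HepG2 cells transiently transfected with multiple cis-regulated reporter transcription units; endogenous factor activity at the PBREM element measured as reporter mRNA 24 h after dosing, via RT-PCR and capillary electrophoresis of fluorescent fragments; bidirectional fitting versus DMSO.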

[17] = biological target: human Retinoid X Receptor beta (RXRb), RXRB (gene 6257) (UniProt P28702); test: ATG_RXRb_TRANS: Attagene TRANS-FACTORIAL HepG2 Assay for human Retinoid X Receptor beta (RXRb) (AID 2283013)
Method in brief: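 After a 24 h incubation with test chemical, transfected HepG2 cells carrying NR-Gal4 fusions and GAL4-UAS reporter transcription units yield RNA whose reporter cDNA is FAM-labelled, HpaI-cut and sized by capillary electrophoresis; increases over DMSO are scored.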

[18] = ATG_M_19_CIS: Attagene CIS-FACTORIAL HepG2 Assay for M19 Transcription Factor (Internal Marker) (AID 2282939; active = hit-call score of the fitted dose curve at least 0.9, where 1 is the maximum; inactive = score below 0.9); details: HepG2 Attagene CIS-FACTORIAL M19 internal marker reporter; actives raise or lower the signal
Method in brief: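 HepG2 cells transiently transfected with cis-regulated multiplexed reporter units, dosed 24 h. Reporter mRNA quantified by RT-PCR and capillary electrophoresis; internal background marker fitted bidirectionally versus DMSO.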

[19] = ATG_GATA_CIS: Attagene CIS-FACTORIAL HepG2 Assay for human GATA Binding Protein (AID 2282944; active = hit-call score of the fitted dose curve at least 0.9, where 1 is the maximum; inactive = score below 0.9); details: HepG2 GATA cis-element reporter, Attagene multiplex mRNA; actives raise or lower the signal
Method in brief: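 HepG2 cells transiently transfected with multiplexed cis-element reporter units measure endogenous GATA activity; after 24 h compound exposure, reporter mRNA quantified by RT-PCR and capillary electrophoresis. Changes fitted in both directions vs DMSO.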

[20] = biological target: Cellular tumor antigen p53 (Homo sapiens) (UniProt P04637); test: TOX21_p53_BLA_p3_ratio: Tox21 HCT-116 p53 Agonism Beta-lactamase Assay, Ratio, Phase 3 (AID 2283596)
Method in brief: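 Cells were seeded at 4000/well, rested 5 h at 37C, then dosed with DMSO compound solutions (217-fold dilution) for 16 h. CCF4-AM substrate was loaded for 2 h at room temperature, and the 460/530 nm emission ratio was fitted for gain of signal versus DMSO.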

Measured: AC50

human Retinoid X Receptor beta (RXRb), RXRB (gene 6257), sequence (P28702 whole entry, looked up, the tested form may be a part): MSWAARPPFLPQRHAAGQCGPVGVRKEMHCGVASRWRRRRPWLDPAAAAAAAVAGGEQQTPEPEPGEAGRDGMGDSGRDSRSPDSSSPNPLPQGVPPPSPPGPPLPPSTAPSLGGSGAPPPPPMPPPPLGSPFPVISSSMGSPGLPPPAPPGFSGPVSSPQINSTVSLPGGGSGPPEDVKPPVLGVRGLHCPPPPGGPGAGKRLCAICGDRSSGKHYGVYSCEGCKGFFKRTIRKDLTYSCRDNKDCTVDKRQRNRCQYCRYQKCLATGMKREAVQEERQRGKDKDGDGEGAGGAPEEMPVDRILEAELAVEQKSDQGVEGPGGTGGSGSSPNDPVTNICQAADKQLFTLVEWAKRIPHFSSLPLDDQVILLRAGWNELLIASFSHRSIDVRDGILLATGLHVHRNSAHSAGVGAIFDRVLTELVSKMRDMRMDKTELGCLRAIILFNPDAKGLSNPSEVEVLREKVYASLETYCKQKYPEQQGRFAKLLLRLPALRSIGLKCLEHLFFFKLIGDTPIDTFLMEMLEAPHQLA
Retinoic acid receptor RXR-alpha (Homo sapiens), sequence (P19793 whole entry, looked up, the tested form may be a part): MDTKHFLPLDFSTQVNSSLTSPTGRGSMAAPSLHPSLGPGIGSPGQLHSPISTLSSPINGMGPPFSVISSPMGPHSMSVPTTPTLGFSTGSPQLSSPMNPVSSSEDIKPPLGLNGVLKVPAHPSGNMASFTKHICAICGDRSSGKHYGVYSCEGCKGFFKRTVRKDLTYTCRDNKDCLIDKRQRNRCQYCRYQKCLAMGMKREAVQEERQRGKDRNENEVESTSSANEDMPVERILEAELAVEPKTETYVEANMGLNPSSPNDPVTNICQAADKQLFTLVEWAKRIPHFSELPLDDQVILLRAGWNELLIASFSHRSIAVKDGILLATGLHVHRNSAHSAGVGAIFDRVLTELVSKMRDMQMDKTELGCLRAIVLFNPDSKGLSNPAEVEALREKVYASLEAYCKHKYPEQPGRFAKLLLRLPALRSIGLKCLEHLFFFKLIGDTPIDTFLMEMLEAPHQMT
Cellular tumor antigen p53 (Homo sapiens), sequence (P04637 whole entry, looked up): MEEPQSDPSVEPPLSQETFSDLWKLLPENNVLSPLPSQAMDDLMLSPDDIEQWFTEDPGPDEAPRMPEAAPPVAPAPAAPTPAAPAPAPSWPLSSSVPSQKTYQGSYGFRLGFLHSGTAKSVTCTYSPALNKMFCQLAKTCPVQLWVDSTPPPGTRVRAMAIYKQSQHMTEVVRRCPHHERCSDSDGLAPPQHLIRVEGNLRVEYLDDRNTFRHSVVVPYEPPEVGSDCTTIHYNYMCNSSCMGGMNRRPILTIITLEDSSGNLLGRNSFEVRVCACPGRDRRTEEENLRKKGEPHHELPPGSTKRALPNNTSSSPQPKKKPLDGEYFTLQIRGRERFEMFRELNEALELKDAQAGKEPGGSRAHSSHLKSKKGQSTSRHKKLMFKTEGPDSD
human Vitamin D Receptor (VDR), VDR (gene 7421), sequence (P11473 whole entry, looked up, the tested form may be a part): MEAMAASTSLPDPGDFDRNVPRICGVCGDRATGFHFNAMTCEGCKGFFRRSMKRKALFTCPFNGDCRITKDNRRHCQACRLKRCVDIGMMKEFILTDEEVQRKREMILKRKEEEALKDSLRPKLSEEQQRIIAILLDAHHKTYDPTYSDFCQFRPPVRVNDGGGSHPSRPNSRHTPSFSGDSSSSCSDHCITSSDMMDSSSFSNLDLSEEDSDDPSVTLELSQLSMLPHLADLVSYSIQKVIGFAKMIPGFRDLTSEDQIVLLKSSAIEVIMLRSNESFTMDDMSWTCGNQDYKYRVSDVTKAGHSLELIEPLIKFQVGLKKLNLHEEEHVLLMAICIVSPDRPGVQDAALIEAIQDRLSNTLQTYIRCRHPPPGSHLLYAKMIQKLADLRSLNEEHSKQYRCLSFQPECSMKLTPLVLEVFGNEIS
Hepatocyte nuclear factor 6 (Homo sapiens), sequence (Q9UBC0 whole entry, looked up): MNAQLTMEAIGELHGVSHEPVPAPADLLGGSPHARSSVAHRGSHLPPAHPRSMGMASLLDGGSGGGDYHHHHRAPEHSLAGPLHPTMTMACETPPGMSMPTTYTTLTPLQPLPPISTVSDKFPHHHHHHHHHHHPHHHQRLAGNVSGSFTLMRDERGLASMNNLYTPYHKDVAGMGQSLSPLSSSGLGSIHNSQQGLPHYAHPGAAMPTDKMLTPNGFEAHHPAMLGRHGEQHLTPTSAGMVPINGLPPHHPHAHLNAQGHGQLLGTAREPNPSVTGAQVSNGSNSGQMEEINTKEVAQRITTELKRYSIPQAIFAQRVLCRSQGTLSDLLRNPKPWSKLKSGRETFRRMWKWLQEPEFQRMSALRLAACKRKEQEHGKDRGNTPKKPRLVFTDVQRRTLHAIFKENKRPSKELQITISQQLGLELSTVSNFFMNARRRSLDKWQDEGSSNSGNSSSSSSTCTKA
Paired box protein Pax-6 (Homo sapiens), sequence (P26367 whole entry, looked up): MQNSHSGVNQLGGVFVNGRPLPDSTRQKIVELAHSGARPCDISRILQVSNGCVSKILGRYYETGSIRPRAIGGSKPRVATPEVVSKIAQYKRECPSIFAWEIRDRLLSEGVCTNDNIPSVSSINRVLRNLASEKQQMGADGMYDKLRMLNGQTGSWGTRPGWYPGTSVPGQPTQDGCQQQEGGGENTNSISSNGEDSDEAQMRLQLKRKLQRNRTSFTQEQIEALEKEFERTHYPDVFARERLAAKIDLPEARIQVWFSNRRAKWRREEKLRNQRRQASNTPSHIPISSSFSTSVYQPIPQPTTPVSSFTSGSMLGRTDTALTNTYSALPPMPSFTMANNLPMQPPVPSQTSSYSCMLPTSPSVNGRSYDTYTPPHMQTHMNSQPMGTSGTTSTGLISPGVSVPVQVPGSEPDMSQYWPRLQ
Hepatocyte nuclear factor 4-alpha (Homo sapiens), sequence (P41235 whole entry, looked up): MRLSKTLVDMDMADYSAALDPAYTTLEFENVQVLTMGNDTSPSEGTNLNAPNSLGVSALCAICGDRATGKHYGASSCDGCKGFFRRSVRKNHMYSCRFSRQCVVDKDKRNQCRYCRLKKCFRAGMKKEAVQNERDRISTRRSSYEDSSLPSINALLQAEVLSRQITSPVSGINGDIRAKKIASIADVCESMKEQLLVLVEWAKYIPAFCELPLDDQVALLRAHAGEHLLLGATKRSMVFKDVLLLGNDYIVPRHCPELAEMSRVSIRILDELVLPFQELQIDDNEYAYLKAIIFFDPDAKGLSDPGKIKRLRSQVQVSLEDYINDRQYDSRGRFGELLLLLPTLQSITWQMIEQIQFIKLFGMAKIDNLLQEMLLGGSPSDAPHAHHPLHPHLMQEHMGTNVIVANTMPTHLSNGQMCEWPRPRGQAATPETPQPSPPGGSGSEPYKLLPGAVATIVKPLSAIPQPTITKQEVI

C=C(C)C(=O)OCCCCCC
inactive: [1] | [2] | [3] | [4] | [5] | [6] | [7] | [8] | [9] | [10] | [11] | [12] | [13] | [14] | [15]

C=C(C)C(=O)OCC1CCCO1 (centres undefined)
inactive: [1] | [2] | [16] | [5] | [6] | [7] | [8] | [10] | [17] | [12] | [14] | [15]

N#CCN(CC#N)CCN(CC#N)CC#N
inactive: [18] | [19] | [1] | [2] | [16] | [4] | [5] | [6] | [7] | [8] | [9] | [10] | [17] | [11]

CCCCCCC1CCCC(=O)O1 (centres undefined)
inactive: [18] | [19] | [1] | [2] | [16] | [3] | [4] | [5] | [6] | [7] | [8] | [10] | [11] | [12] | [13] | [14] | [15]

COc1cccc(OC)c1C(=O)O
inactive: [18] | [19] | [1] | [2] | [16] | [3] | [4] | [5] | [6] | [7] | [8] | [17] | [11] | [13] | [20] | [14] | [15]

CN(C)Cc1cc(C(C)(C)C)c(O)c(C(C)(C)C)c1
active: [10] 22.9 µM | [17] 1.67 µM
inactive: [18] | [19] | [1] | [2] | [3] | [7] | [11] | [12] | [20]

O=C(O)/C=C\C(=O)O
inactive: [1] | [16] | [4] | [5] | [6] | [7] | [8] | [9] | [10]

CC(=O)c1nccs1
inactive: [19] | [1] | [2] | [16] | [4] | [5] | [7] | [17] | [13] | [20] | [14] | [15]

C=CCOC(=O)C(=C)C
inactive: [1] | [2] | [16] | [3] | [5] | [6] | [8] | [17] | [11] | [13] | [20] | [14] | [15]

C=CN1CCCCCC1=O
inactive: [18] | [19] | [1] | [2] | [4] | [8] | [10] | [17] | [11] | [12] | [13] | [20] | [14] | [15]
